Values joined by “and” are separate entries in the source; they are usually repeats but may differ in a detail not shown here. Equal values may be shown once. Results filed as inconclusive are left out. Active and inactive are the calls of the source. Unless noted, the rule behind the calls is not given here.
Assays:
[1] = test system: Aerobactin synthetase IucA (Klebsiella pneumoniae, hypervirulent); experiment: IucA enzyme inhibition, biochemical, LOPAC library, absorbance readout (AID 1346212); details: IucA enzyme assay, absorbance (OD) readout; stronger effect = lower value;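 tested at 8 µM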;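 note: 100% = no compound wells and 0% = no enzyme wells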
[2] = circadian clock period modulators, cell-based, LOPAC library, luminescence reporter (AID 2774); details: circadian reporter cells, at 7 µM, actives lie on both sides;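 note: values are relative to mean of DMSO wells on each plate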
[3] = hESC survival regulators, cell-based (AID 493140); details: human embryonic stem cell survival screen; stronger effect = higher value;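 note: cells exposed to compounds for four days before counting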
[4] = test system: Hepatitis C virus NS3 helicase; experiment: HCV NS3 helicase inhibitors, primary screen, biochemical, fluorescence polarization, LOPAC1280 library (AID 687035; in the data active = inhibition above about 37%); details: Purified HCV NS3 helicase, Cy5-dT15 ssDNA binding fluorescence polarization; stronger effect = higher value; concentration not given here
[5] = Cy5 fluorescence quenching or enhancement artefacts, artefact control for HCV NS3 helicase inhibitor project, biochemical, LOPAC1280 (AID 687037); details: Cy5-DNA-NS3h complex fluorescence interference counterscreen
[6] = growth inhibition of DIPG glioma cells, dose response, cell-based, SU-DIPG-XVII, MIPE5.0, CellTiter-Glo, qHTS (AID 1347060; cut-off not given, nearly all actives have AC50 up to about 26 µM;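 note: cells exposed to compound for 48 hours before viability readout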); details: SU-DIPG-XVII viability, CellTiter-Glo ATP luminescence
[7] = growth inhibition of DIPG glioma cells, dose response, cell-based, SU-DIPG-XIII, MIPE4.0, CellTiter-Glo, qHTS (AID 1347061; cut-off not given, nearly all actives have AC50 up to about 37 µM;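 note: cells exposed to compound for 48 hours before readout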); details: SU-DIPG-XIII viability, CellTiter-Glo ATP luminescence
[8] = growth inhibition of DIPG glioma cells, dose response, cell-based, SU-DIPG-IV, MIPE4.0, CellTiter-Glo, qHTS (AID 1347063; cut-off not given, nearly all actives have AC50 up to about 30 µM;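 note: compound exposure lasted 48 hours before the viability readout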); details: SU-DIPG-IV viability, CellTiter-Glo ATP luminescence
[9] = viability loss in pontine glioma line – cell-based, SU-DIPG-XXV, MIPE5.0, CellTiter-Glo, qHTS, dose response (AID 1347065; cut-off not given, nearly all actives have AC50 up to about 26 µM;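 note: cells exposed to compound for 48 hours before ATP readout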); details: CellTiter-Glo ATP luminescence
[10] = SU-DIPG-VI glioma cell viability, MIPE4.0 library, CellTiter-Glo luminescence, qHTS (AID 1347066; cut-off not given, nearly all actives have AC50 up to about 30 µM;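 note: cells exposed to compound for 48 hours before readout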); details: CellTiter-Glo ATP luminescence
[11] = JHH-DIPG-1 glioma cell viability, MIPE5.0 library, CellTiter-Glo luminescence, qHTS (AID 1347067; cut-off not given, nearly all actives have AC50 up to about 26 µM;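 note: cells exposed to compound for 48 hours before readout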); details: JHH-DIPG-1 glioma viability, CellTiter-Glo ATP luminescence
[12] = sensitizers of A549 cells to miR-34 induction, primary screen, imaging, A549 dox-inducible miR-34, nuclei and caspase counts (AID 1347080;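 active = compounds whose cell count with miR-34 switched on is under 0.7 times the count with it off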); details: A549 miR-34 inducible, Hoechst nuclei count, 48 h
[13] = phospholipid biosynthesis inhibitors in animal cells, primary screen, cell-based, LOPAC library, screen 4 (AID 1347384); details: phospholipid biosynthesis inhibition screen, at 10 µM
[14] = viability rescue of complex I mutant cybrids, primary screen, cell-based, galactose medium, ATP luminescence (AID 1645843;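 active = z-score of at least 1.8 in each of two replicates, scored against plate mean and spread of sample wells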;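 note: positive z means more ATP and so rescue of galactose-driven cybrid death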); details: complex I mutant cybrid cells, 72 h, stronger effect = higher value
[15] = inhibitors of Cryptococcus chitosan production, flow cytometry, Cibacron Brilliant Red staining (AID 1347148); details: Cryptococcus neoformans chitosan, stronger effect = lower value; at 10 µM unless noted;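 note: compound exposure lasted three days at 37 degrees C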
[16] = survival rescue of mitochondrial mutant cells in low glucose, primary screen, MELAS cybrids, Rieske KO mouse fibroblasts, CellTiter-Glo (AID 1508586;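 active = mean z-score across replicates of 1.96 or higher in either the MELAS or the Rieske mutant cell line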;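 note: z relative to plate mean and SD of compound and empty wells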)
[17] = growth inhibition of DIPG glioma cells, dose response, cell-based, JHH-DIPG-1, MIPE4.0, CellTiter-Glo, qHTS (AID 1347062; cut-off not given, nearly all actives have AC50 up to about 27 µM); details: JHH-DIPG-1 viability, CellTiter-Glo ATP luminescence
[18] = measured here: relative caspase fold change +Dox/-Dox
[19] = measured here: total cells with miR-34 induction, stronger effect = lower value
[20] = measured here: total cells without miR-34 induction
[21] = MELAS cybrid survival, CellTiter-Glo 48 h, stronger effect = higher value
[22] = Rieske KO mouse fibroblast survival, CellTiter-Glo 72 h

In the case of `O=C(N[C@@H](Cc1ccccc1)C(=O)CCl)OCc1ccccc1`, the remaining activity [1] is reported as 111% (inactive).

In the case of `O=c1[nH]c2cc([N+](=O)[O-])c([N+](=O)[O-])cc2[nH]c1=O`, the remaining activity [1] is reported as 101% (inactive).

For `O=[N+]([O-])c1ccc(-c2nc(-c3ccc(F)cc3)c(-c3ccncc3)[nH]2)cc1`, the remaining activity [1] was 95.7% (inactive).

In the case of `CC(=O)/C(C)=N/O`, the remaining activity [1] is reported as 106% (inactive).

For `COC[C@H]1OC(=O)c2coc3c2[C@@]1(C)C1=C(C3=O)C2CCC(=O)[C@@]2(C)C[C@H]1OC(C)=O` (stereo partly drawn), the period change [2] was -0.52 h (inactive), the survival [3] was 37.8 (inactive) and the inhibition [4] was -1% (inactive). For the same molecule, the fluorescence ratio (interference) [5] was 1 (inactive), the remaining activity [1] was 109% (inactive) and the AC50 [6] was 5.25 µM (active). The AC50 [7] was 23.5 µM (active), the AC50 [8] was 3.72 µM (active) and the AC50 [9] was 2.63 µM (active). The AC50 [10] was 18.7 µM (active), the AC50 [11] was 4.17 µM (active) and the fold change ([12]; stronger effect = lower value) was 1.01 (inactive). For the same molecule, the fold change [12, 18] was 1.88, the cell count [12, 19] was 3350 and the cell count [12, 20] was 3320. The outcome [13] was “inactive” and the z-score [14] was 0.165 (inactive).

For `CCCN(CCC)[C@@H]1CCc2cccc(O)c2C1`, the period change [2] was -0.075 h (inactive), the inhibition [4] was -5% (inactive) and the fluorescence ratio (interference) [5] was 1 (inactive). The remaining activity [1] was 102% (inactive), the fold change ([12]; stronger effect = lower value) was 1.11 (inactive) and the fold change [12, 18] was 1.06. The cell count [12, 19] was 10200, the cell count [12, 20] was 9240 and the outcome [13] was “inactive”. For the same molecule, the z-score [14] was -0.38 (inactive).

In the case of `C[N+](C)(C)CC#CCOC(=O)Nc1cccc(Cl)c1`, the period change [2] is reported as 0.045 h (inactive), the inhibition [4] is reported as -2% (inactive) and the fluorescence ratio (interference) [5] is reported as 1 (inactive). The remaining activity [1] was 123% (inactive), the fold change ([12]; stronger effect = lower value) was 0.993 (inactive) and the fold change [12, 18] was 1.89. The cell count [12, 19] was 10400, the cell count [12, 20] was 10500 and the outcome [13] was “inactive”. The z-score [14] was -0.395 (inactive).

For `Ic1ccccc1CNC1C2CCN(CC2)C1C(c1ccccc1)c1ccccc1` (stereo not drawn), the period change [2] was 0.145 h (inactive), the inhibition [4] was -8% (inactive) and the fluorescence ratio (interference) [5] was 0.9 (inactive). For the same molecule, the remaining activity [1] was 98.2% (inactive), the fold change ([12]; stronger effect = lower value) was 0.485 (active) and the fold change [12, 18] was 0.281. For the same molecule, the cell count [12, 19] was 329, the cell count [12, 20] was 679 and the outcome [13] was “inactive”. The z-score [14] was -1.29 (inactive).

In the case of `CC(C)c1ccc2c(c1)c(SC(C)(C)C)c(CC(C)(C)C(=O)O)n2Cc1ccc(Cl)cc1`, the remaining activity [1] is reported as 113% (inactive).

With `N#CC(C#N)=Cc1ccc([N+](=O)[O-])c(O)c1` the period change [2] was -0.02 h (inactive), the survival [3] was 124 (inactive) and the remaining activity [1] was 80.4% (inactive). The fold change ([12]; stronger effect = lower value) was 0.901 (inactive) and 1.08 (inactive), the fold change [12, 18] was 1.46 and 1.27 and the cell count [12, 19] was 4360 and 6240. The cell count [12, 20] was 4840 and 5770 and the fold fluorescence [15] was 5.5 [at 232.4 µM] (inactive).

For `C[N+]1(C)C2CCC1CC(OC(=O)c1c[nH]c3ccccc13)C2` (stereo not drawn), the period change [2] was -0.255 h (inactive), the inhibition [4] was 0% (inactive) and the fluorescence ratio (interference) [5] was 1 (inactive). The remaining activity [1] was 94.3% (inactive), the fold change ([12]; stronger effect = lower value) was 0.939 (inactive) and the fold change [12, 18] was 1.36. The cell count [12, 19] was 9240, the cell count [12, 20] was 9840 and the outcome [13] was “inactive”. For the same molecule, the z-score [14] was 0.4 (inactive).

For `NC(Cc1cc(O)c(O)cc1O)C(=O)O` (stereo not drawn), the period change [2] was 0.12 h (inactive), the inhibition [4] was 22% (inactive) and the fluorescence ratio (interference) [5] was 0.9 (inactive). The remaining activity [1] was 96.6% (inactive), the fold change ([12]; stronger effect = lower value) was 1.05 (inactive) and the fold change [12, 18] was 0.814. For the same molecule, the cell count [12, 19] was 9010, the cell count [12, 20] was 8570 and the outcome [13] was “inactive”. The z-score [14] was -0.345 (inactive).

In the case of `CC(Cc1ccc(OCC(=O)O)cc1)NCC(O)c1cccc(Cl)c1` (stereo not drawn), the period change [2] is reported as -0.08 h (inactive), the inhibition [4] is reported as -4% (inactive) and the fluorescence ratio (interference) [5] is reported as 1 (inactive). The remaining activity [1] was 122% (inactive), the fold change ([12]; stronger effect = lower value) was 1.04 (inactive) and the fold change [12, 18] was 2.14. The cell count [12, 19] was 11000, the cell count [12, 20] was 10600 and the outcome [13] was “inactive”. For the same molecule, the z-score [14] was 0.62 (inactive).

In the case of `CC(C)(C)c1cc(C=C(C#N)C#N)cc(C(C)(C)C)c1O`, the period change [2] is reported as 1.05 h (inactive), the survival [3] is reported as 76 (inactive) and the inhibition [4] is reported as 0% (inactive). The fluorescence ratio (interference) [5] was 1 (inactive), the remaining activity [1] was 101% (inactive) and the fold change ([12]; stronger effect = lower value) was 1.14 (inactive) and 1.05 (inactive) and 0.984 (inactive). For the same molecule, the fold change [12, 18] was 0.636 and 2.12 and 0.899, the cell count [12, 19] was 1430 and 1570 and 1940 and the cell count [12, 20] was 1250 and 1490 and 1970. The fold fluorescence [15] was 9.17 [at 177.1 µM] (inactive), the outcome [13] was “active” and the z-score [16, 21] was 0.224 (inactive). The z-score [16, 22] was -0.362 and the z-score [14] was -1.27 (inactive).

In the case of `CC1(C(=O)O)C2CCC(O2)C1(C)C(=O)O` (stereo not drawn), the period change [2] is reported as 0.3 h (inactive), the survival [3] is reported as 0.417 (inactive) and the inhibition [4] is reported as -5% (inactive). For the same molecule, the fluorescence ratio (interference) [5] was 1 (inactive), the remaining activity [1] was 118% (inactive) and the fold change ([12]; stronger effect = lower value) was 0.789 (inactive). It also gave a fold change [12, 18] of 1.91, a cell count [12, 19] of 286 and a cell count [12, 20] of 362. For the same molecule, the outcome [13] was “inactive” and the z-score [14] was -1.46 (inactive).

With `Cc1nc(-c2ccc(-c3ccc(C(=O)N4CCc5cc6c(cc54)C4(CCN(C)CC4)CO6)cc3)c(C)c2)no1` the period change [2] was 0.165 h (inactive), the remaining activity [1] was 96.4% (inactive) and the outcome [7] was “inactive”. For the same molecule, the outcome [17] was “inactive”, the outcome [8] was “inactive” and the outcome [10] was “inactive”.

In the case of `CCCN(CCC)CCc1ccc(O)c(O)c1`, the period change [2] is reported as -0.225 h (inactive), the inhibition [4] is reported as 0% (inactive) and the fluorescence ratio (interference) [5] is reported as 1 (inactive). The remaining activity [1] was 95.7% (inactive), the fold change ([12]; stronger effect = lower value) was 0.99 (inactive) and the fold change [12, 18] was 0.931. The cell count [12, 19] was 10100, the cell count [12, 20] was 10200 and the outcome [13] was “inactive”. The z-score [14] was 0.465 (inactive).

For `NC(=O)CN1CC(O)CC1=O` (stereo not drawn), the period change [2] was 0.03 h (inactive), the inhibition [4] was -2% (inactive) and the fluorescence ratio (interference) [5] was 1 (inactive). The remaining activity [1] was 115% (inactive), the fold change ([12]; stronger effect = lower value) was 1.04 (inactive) and 0.877 (inactive) and the fold change [12, 18] was 1.56 and 1.01. For the same molecule, the cell count [12, 19] was 10800 and 8840, the cell count [12, 20] was 10500 and 10100 and the outcome [13] was “inactive”. The z-score [16, 21] was -0.221 (inactive), the z-score [16, 22] was -0.154 and the z-score [14] was 0.605 (inactive).

In the case of `Cc1sc2ccccc2c1CC1=NCCN1`, the period change [2] is reported as 0.055 h (inactive), the inhibition [4] is reported as -3% (inactive) and the fluorescence ratio (interference) [5] is reported as 0.9 (inactive). For the same molecule, the remaining activity [1] was 99.1% (inactive), the fold change ([12]; stronger effect = lower value) was 1.03 (inactive) and the fold change [12, 18] was 1.95. For the same molecule, the cell count [12, 19] was 9870, the cell count [12, 20] was 9550 and the outcome [13] was “inactive”. For the same molecule, the z-score [14] was -0.09 (inactive).

In the case of `CNCCc1c[nH]c2ccc(O)cc12`, the period change [2] is reported as 0.02 h (inactive), the inhibition [4] is reported as -6% (inactive) and the fluorescence ratio (interference) [5] is reported as 0.9 (inactive). The remaining activity [1] was 121% (inactive), the fold change ([12]; stronger effect = lower value) was 1.03 (inactive) and the fold change [12, 18] was 1.46. For the same molecule, the cell count [12, 19] was 10900, the cell count [12, 20] was 10600 and the outcome [13] was “inactive”. For the same molecule, the z-score [14] was 0.2 (inactive).
